This is part of a sample that, as a whole, favours compounds with a hit. Of some 83,000 tested, about 20% had one in any assay.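 Interpretation: 100, growth as untreated; towards 0, rising growth inhibition; 0, no net growth; 0 to -100, cell death. Compounds scoring below 10 were considered active.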 Values without a mark were called inactive. Calls of active or inactive are those of the source.

Among the test systems are SR leukemia; RPMI-8226 leukemia; OVCAR-8 ovarian; OVCAR-5 ovarian; OVCAR-4 ovarian; SK-OV-3 ovarian; IGROV1 ovarian; OVCAR-3 ovarian; NCI/ADR-RES ovarian.
Assay in all cases: NCI-60 one-dose screen, 48 h (100 = growth as untreated, 0 = no growth, -100 = all killed)
Common to all, as to conditions: 10 µM unless noted

Turning to `CN(C)CCOC(=O)Nc1nc2ccc(Sc3ccccc3)cc2[nH]1`, the growth with SR leukemia was 22%; in the assay with RPMI-8226 leukemia, 19.2%; in the assay on OVCAR-8 ovarian it was 39.4%; with OVCAR-5 ovarian, 59.8%; in the assay with OVCAR-4 ovarian, 73.4%; in the assay with SK-OV-3 ovarian, 33.6%. Moreover, the growth in the assay on IGROV1 ovarian is 44.9%; in the assay with OVCAR-3 ovarian, 22.8%; in the assay on NCI/ADR-RES ovarian, 18.1%.

For `O=C1C=CC2(NN=C(c3ccccc3)N2c2ccc(Cl)cc2)c2cccc(O)c21` (configuration not stated), the growth in the assay on SR leukemia is 36.8%; in the assay on RPMI-8226 leukemia, 64%; in the assay on OVCAR-8 ovarian, 43.4%; with OVCAR-5 ovarian, 47.6%; with OVCAR-4 ovarian, 43.3%; in the assay with SK-OV-3 ovarian, 102%. Besides, the growth with IGROV1 ovarian is 66.7%; in the assay on OVCAR-3 ovarian, 13.5%; in the assay with NCI/ADR-RES ovarian it was 45.1%.

Turning to `CN1CC[C@H](c2c(O)cc(O)c3c(=O)cc(-c4ccccc4Cl)oc23)[C@H](O)C1`, the growth is -0.341% (active) with SR leukemia; 6.39% (active) with RPMI-8226 leukemia; 7.4% (active) in the assay on OVCAR-8 ovarian; 8.36% (active) in the assay on OVCAR-5 ovarian; 1.82% (active) in the assay on OVCAR-4 ovarian; 10.2% with SK-OV-3 ovarian. In addition, the growth in the assay with IGROV1 ovarian was 4.27% (active); in the assay on OVCAR-3 ovarian, 17.4%; in the assay with NCI/ADR-RES ovarian, 2.07% (active).

With `COc1ccc(S(=O)(=O)N(C(C)=O)c2ccccc2/C=C/c2cc[n+]([O-])cc2)cc1`, the growth in the assay on SR leukemia was 16.4%; in the assay on RPMI-8226 leukemia, 22.2%; in the assay with OVCAR-8 ovarian, 14.9%; in the assay with OVCAR-5 ovarian it was 35.4%; with OVCAR-4 ovarian it was 42.4%; with SK-OV-3 ovarian, 6.17% (active). For the same compound, the growth in the assay on IGROV1 ovarian is 24.5%; in the assay on OVCAR-3 ovarian, 28.2%; in the assay with NCI/ADR-RES ovarian it was 17.5%.

Turning to `CO[C@H]1C[C@@H]2CC[C@@H](C)[C@@](O)(O2)C(=O)C(=O)N2CCCC[C@H]2C(=O)O[C@H]([C@H](C)C[C@@H]2CC[C@@H](OC(=O)C(C)(CO)CO)[C@H](OC)C2)CC(=O)[C@H](C)/C=C(\C)[C@@H](O)[C@@H](OC)C(=O)[C@H](C)C[C@H](C)\C=C/C=C/C=C/1C`, the growth in the assay on SR leukemia is 3.69% (active); in the assay on RPMI-8226 leukemia, 11.4%; in the assay with OVCAR-8 ovarian it was 22.3%; with OVCAR-5 ovarian it was 47.1%; with OVCAR-4 ovarian, 28.2%; in the assay with SK-OV-3 ovarian it was 20.4%. The growth in the assay with IGROV1 ovarian was 11.4%; with OVCAR-3 ovarian, 33.5%; in the assay on NCI/ADR-RES ovarian it was 45.9%.

Regarding `Cc1cc(Oc2ccccc2)ccc1Nc1ncnc2ccc(-c3cnc(Cl)c(NS(C)(=O)=O)c3)cc12`, the growth is 14.2% in the assay on SR leukemia; 7.65% (active) in the assay on RPMI-8226 leukemia; 40.4% in the assay on OVCAR-8 ovarian; 10.8% in the assay with OVCAR-5 ovarian; 40.1% with OVCAR-4 ovarian; -26.3% (active) in the assay on SK-OV-3 ovarian. In addition, the growth in the assay with IGROV1 ovarian is -23.5% (active); in the assay on OVCAR-3 ovarian, 11.7%; in the assay with NCI/ADR-RES ovarian, 54.6%.

`CNC(=O)c1ccc(Nc2ncc(C(F)(F)F)c(NCc3nccnc3N(C)S(C)(=O)=O)n2)cc1`: the growth with SR leukemia is -21.3% (active); with RPMI-8226 leukemia, -26.7% (active); in the assay with OVCAR-8 ovarian it was -0.118% (active); in the assay with OVCAR-5 ovarian it was 0.954% (active); with OVCAR-4 ovarian, 1.68% (active); with SK-OV-3 ovarian it was -21.1% (active). Also, the growth was 3.11% (active) with IGROV1 ovarian, 9.41% (active) in the assay on OVCAR-3 ovarian and 29.8% with NCI/ADR-RES ovarian.

`N#CC[C@H](C1CCCC1)n1cc(-c2ncnc3[nH]ccc23)cn1`: the growth in the assay with SR leukemia is 2.14% (active); with RPMI-8226 leukemia, 81.2%; in the assay with OVCAR-8 ovarian it was 64.4%; with OVCAR-5 ovarian, 50.1%; in the assay on OVCAR-4 ovarian, 81.5%; in the assay on SK-OV-3 ovarian, 38.4%. Moreover, the growth in the assay on IGROV1 ovarian was 38%; in the assay on OVCAR-3 ovarian, 83%; in the assay with NCI/ADR-RES ovarian, 87.9%.

On to `N#CCNC(=O)c1ccc(-c2ccnc(Nc3ccc(N4CCOCC4)cc3)n2)cc1`, for which the growth with SR leukemia was 6.43% (active); with RPMI-8226 leukemia, 27.3%; in the assay on OVCAR-8 ovarian it was 24.1%; in the assay on OVCAR-5 ovarian it was 29%; with OVCAR-4 ovarian, 65.8%; in the assay with SK-OV-3 ovarian, 28.7%. Further, the growth in the assay on IGROV1 ovarian is 10.7%; in the assay on OVCAR-3 ovarian, 31.9%; in the assay on NCI/ADR-RES ovarian it was 62.7%.

As to `O=C(Cc1ccc(/C=C/C(=O)c2ncc[nH]2)cc1)Nc1ccc(Br)cc1`, the growth with SR leukemia was 5.06% (active); with RPMI-8226 leukemia it was -13.3% (active); with OVCAR-8 ovarian it was 6.77% (active); in the assay on OVCAR-5 ovarian, 18.7%; in the assay on OVCAR-4 ovarian, 46.4%; with SK-OV-3 ovarian, 70.2%. Also, the results for the growth with IGROV1 ovarian, in the assay with OVCAR-3 ovarian and in the assay with NCI/ADR-RES ovarian were 8.48% (active), 9.63% (active) and 13.4%, respectively.

Take `Cn1cc(-c2cnn3c(N)c(Br)c([C@@H]4CCCNC4)nc23)cn1`: the growth in the assay with SR leukemia was 4.1% (active); with RPMI-8226 leukemia, 24.3%; with OVCAR-8 ovarian, 50.8%; in the assay on OVCAR-5 ovarian, 56.9%; in the assay with OVCAR-4 ovarian, 61.2%; in the assay with SK-OV-3 ovarian, 38.1%. Moreover, the growth with IGROV1 ovarian is 36.9%; in the assay on OVCAR-3 ovarian it was 59.8%; in the assay with NCI/ADR-RES ovarian, 51.5%.

With `C=CCN(/C=C1/C(=O)O[C@H](COC)[C@@]2(C)C1=C(O)C(=O)C1=C2[C@H](OC(C)=O)C[C@]2(C)C(=O)CC[C@@H]12)CC=C`, the growth with SR leukemia is 0.113% (active); in the assay on RPMI-8226 leukemia, 35.2%; with OVCAR-8 ovarian, 29.4%; in the assay on OVCAR-5 ovarian, 20.5%; in the assay with OVCAR-4 ovarian, 30.6%; in the assay with SK-OV-3 ovarian, -19.6% (active). In addition, the growth with IGROV1 ovarian was -1.93% (active); in the assay on OVCAR-3 ovarian, 21%; in the assay with NCI/ADR-RES ovarian it was 35.4%.

Regarding `Cc1cc(Nc2nc(N[C@@H](C)c3ncc(F)cn3)ncc2Cl)n[nH]1`, the growth in the assay with SR leukemia was 7% (active); with RPMI-8226 leukemia, 89.9%; in the assay on OVCAR-8 ovarian it was 88.1%; with OVCAR-5 ovarian, 59.8%; with OVCAR-4 ovarian, 91.6%; in the assay with SK-OV-3 ovarian it was 75.3%. The growth in the assay on IGROV1 ovarian is 45%; with OVCAR-3 ovarian, 93.3%; in the assay on NCI/ADR-RES ovarian, 87.5%.

The record behind these values is PubChem BioAssay (NCI).
